# Assay results taken from PubChem BioAssay (NCATS).
# Results filed as inconclusive are left out. Entries that show only a call come without a potency. Active and inactive are the calls of the source. Unless noted, calls follow the shape of the dose curve; as a rule, active = well fitted curve in the direction sought with a large enough effect; inconclusive = small, poorly fitted or top-dose-only effect, or another doubt; inactive = no such curve, though single readings can be large; an effect the other way counts as inactive or inconclusive.
# Key:
# [1] = target: Catechol O-methyltransferase (Homo sapiens) (UniProt P21964); assay: Confirmatory Screen for Target Class Profiling of Small Molecule Inhibitors of Methyltransferases (AID 1745852; calls by dose curve; also: potency is read from the fitted curve at half-maximal effect); conditions: MTase-Glo luminescence, SAH detection, recombinant enzyme; measured here: COMT max response; stronger effect = lower value
# [2] = target: Guanidinoacetate N-methyltransferase (Homo sapiens) (UniProt Q14353); assay: as above; conditions: MTase-Glo luminescence, SAH detection, recombinant enzyme; activity change, negative = inhibition: at 57.3 µM (top of the series)
# [3] = target: Nicotinamide N-methyltransferase (Homo sapiens) (UniProt P40261); assay: as above; conditions: MTase-Glo luminescence, SAH detection, recombinant enzyme; measured here: NNMT max response; stronger effect = lower value
# [4] = target: Phenylethanolamine N-methyltransferase (Homo sapiens) (UniProt P11086); assay: as above; conditions: MTase-Glo luminescence, SAH detection, recombinant enzyme; measured here: PNMT max response; stronger effect = lower value
# [5] = target: Cytochrome P450 3A4 (Homo sapiens) (UniProt P08684); assay: qHTS Assay for Activators of Cytochrome P450 3A4 (AID 885); conditions: recombinant CYP3A4, Luciferin-PPXE luminescence, 60 min; series mostly up to 57.1 µM; also: nearly all actives have a fitted effect of over 65% in size
# Outline: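 Human CYP3A4 (20 nM) with Luciferin-PPXE at 25 uM (its KM) in 200 mM KPO4; 10 min compound preincubation, then NADPH regeneration and 60 min reaction at RT. Luciferin read by luminescence; normalized to 57 uM ketoconazole full inhibition.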
# [6] = target: ATP-dependent 6-phosphofructokinase (Trypanosoma brucei brucei) (UniProt O15648); assay: qHTS Assay to Find Inhibitors of T. brucei phosphofructokinase: hit validation (AID 492961); conditions: T. brucei PFK, ADP-Glo luminescence; series mostly up to 51.4 µM
# Outline: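 Luminescence from ADP-Glo reports ADP generated as T. brucei PFK (1.25 nM) phosphorylates 0.5 mM fructose-6-phosphate using 0.1 mM ATP. Reactions ran 45 min at room temperature, pH 8.0.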
# 3D7 = assay: qHTS profiling for inhibitors of Plasmodium falciparum proliferation (AID 504749); also: nearly all actives have a fitted effect of over 60% in size; also: potency is read from the fitted curve at half-maximal effect; conditions: P. falciparum in erythrocytes, SYBR Green DNA, 72 h; series mostly up to 28.7 µM
# Outline: (§1)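 P. falciparum-infected erythrocytes (0.3% parasitemia, 2.5% hematocrit) incubated with compound 72 h at 37 C, 5% CO2. Parasite DNA detected by SYBR Green after lysis, overnight at room temperature; normalised to 0.29 uM artemisinin and DMSO.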
# ATS189 = assay: as above; conditions: P. falciparum in erythrocytes, SYBR Green DNA, 72 h; series mostly up to 28.7 µM
# Outline: as §1
# CP185 = assay: as above; conditions: P. falciparum in erythrocytes, SYBR Green DNA, 72 h; series mostly up to 28.7 µM
# Outline: as §1
# CP192 = assay: as above; conditions: P. falciparum in erythrocytes, SYBR Green DNA, 72 h; series mostly up to 28.7 µM
# Outline: as §1
# CP194 = assay: as above; conditions: P. falciparum in erythrocytes, SYBR Green DNA, 72 h; series mostly up to 28.7 µM
# Outline: as §1
# CP201 = assay: as above; conditions: P. falciparum in erythrocytes, SYBR Green DNA, 72 h; series mostly up to 28.7 µM
# Outline: as §1
# CP247 = assay: as above; conditions: P. falciparum in erythrocytes, SYBR Green DNA, 72 h; series mostly up to 28.7 µM
# Outline: as §1
# CP291 = assay: as above; conditions: P. falciparum in erythrocytes, SYBR Green DNA, 72 h; series mostly up to 28.7 µM
# Outline: as §1
# DIV30 = assay: as above; conditions: P. falciparum in erythrocytes, SYBR Green DNA, 72 h; series mostly up to 28.7 µM
# Outline: as §1
# GB4 = assay: as above; conditions: P. falciparum in erythrocytes, SYBR Green DNA, 72 h; series mostly up to 28.7 µM
# Outline: as §1
# HB3 = assay: as above; conditions: P. falciparum in erythrocytes, SYBR Green DNA, 72 h; series mostly up to 28.7 µM
# Outline: as §1
# P94_40 = assay: as above; conditions: P. falciparum in erythrocytes, SYBR Green DNA, 72 h; series mostly up to 28.7 µM
# Outline: as §1
# TAB113 = assay: as above; conditions: P. falciparum in erythrocytes, SYBR Green DNA, 72 h; series mostly up to 28.7 µM
# Outline: as §1
# [7] = target: Cytochrome P450 2D6 (Homo sapiens) (UniProt P10635); assay: Cytochrome P450 family 2 subfamily D member 6 (CYP2D6) small molecule antagonists: luciferase biochemical (cell-free) qHTS assay (AID 1645840; active = well fitted curve in the direction sought with a large enough effect in the repeat runs; an effect the other way counts as inactive or inconclusive; also: nearly all actives have a fitted effect of over 55% in size; also: potency is read from the fitted curve at half-maximal effect); conditions: P450-Glo CYP2D6 enzyme, luciferin luminescence, 1 h; series mostly up to 57.4 µM
# Outline: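 P450-Glo luminescent screen: recombinant CYP2D6 enzyme–proluciferin substrate mix preincubated with compound 10 min at room temperature, then NADPH regeneration added for 1 h at room temperature. Detection reagent added for 20 min; luciferin light read as relative luminescence units.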
# Chain of Catechol O-methyltransferase (Homo sapiens) (P21964 whole entry, looked up): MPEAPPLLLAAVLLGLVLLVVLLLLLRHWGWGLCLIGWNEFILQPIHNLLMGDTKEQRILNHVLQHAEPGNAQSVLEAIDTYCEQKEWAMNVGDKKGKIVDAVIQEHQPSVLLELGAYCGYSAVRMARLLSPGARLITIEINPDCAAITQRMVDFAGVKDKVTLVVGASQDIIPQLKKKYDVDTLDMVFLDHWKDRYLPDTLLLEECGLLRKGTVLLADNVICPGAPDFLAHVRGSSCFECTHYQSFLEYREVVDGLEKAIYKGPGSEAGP
# Chain of Nicotinamide N-methyltransferase (Homo sapiens) (P40261 whole entry, looked up): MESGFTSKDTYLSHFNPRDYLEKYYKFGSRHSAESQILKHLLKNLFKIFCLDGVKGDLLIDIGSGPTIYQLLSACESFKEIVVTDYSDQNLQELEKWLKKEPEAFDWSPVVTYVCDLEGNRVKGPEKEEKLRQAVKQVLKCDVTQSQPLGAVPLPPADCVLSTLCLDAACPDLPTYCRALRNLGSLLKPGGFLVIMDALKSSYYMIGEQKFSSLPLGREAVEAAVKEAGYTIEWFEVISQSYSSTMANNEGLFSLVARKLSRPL
# Chain of Phenylethanolamine N-methyltransferase (Homo sapiens) (P11086 whole entry, looked up): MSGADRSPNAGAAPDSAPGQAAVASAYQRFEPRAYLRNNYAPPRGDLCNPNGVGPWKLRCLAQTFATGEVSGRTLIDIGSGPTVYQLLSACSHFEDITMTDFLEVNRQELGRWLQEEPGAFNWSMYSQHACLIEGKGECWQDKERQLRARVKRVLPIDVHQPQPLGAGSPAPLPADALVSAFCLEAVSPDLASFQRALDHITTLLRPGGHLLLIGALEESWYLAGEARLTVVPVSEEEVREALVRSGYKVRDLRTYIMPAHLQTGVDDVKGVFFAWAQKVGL
# Chain of Cytochrome P450 2D6 (Homo sapiens) (P10635 whole entry, looked up): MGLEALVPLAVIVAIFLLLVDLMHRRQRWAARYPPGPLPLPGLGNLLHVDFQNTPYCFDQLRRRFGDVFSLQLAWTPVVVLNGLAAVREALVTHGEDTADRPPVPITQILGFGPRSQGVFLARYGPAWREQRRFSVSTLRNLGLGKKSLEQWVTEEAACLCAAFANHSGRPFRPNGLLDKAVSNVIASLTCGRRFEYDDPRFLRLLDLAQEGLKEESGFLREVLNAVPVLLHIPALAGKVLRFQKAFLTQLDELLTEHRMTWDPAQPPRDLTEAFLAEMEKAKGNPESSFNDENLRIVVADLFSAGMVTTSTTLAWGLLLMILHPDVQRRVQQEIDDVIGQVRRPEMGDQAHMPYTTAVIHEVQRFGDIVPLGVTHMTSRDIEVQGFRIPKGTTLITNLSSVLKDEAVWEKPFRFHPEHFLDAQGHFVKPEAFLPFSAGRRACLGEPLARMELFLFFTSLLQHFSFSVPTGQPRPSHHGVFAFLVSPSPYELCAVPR
# Chain of ATP-dependent 6-phosphofructokinase (Trypanosoma brucei brucei) (O15648 whole entry, looked up): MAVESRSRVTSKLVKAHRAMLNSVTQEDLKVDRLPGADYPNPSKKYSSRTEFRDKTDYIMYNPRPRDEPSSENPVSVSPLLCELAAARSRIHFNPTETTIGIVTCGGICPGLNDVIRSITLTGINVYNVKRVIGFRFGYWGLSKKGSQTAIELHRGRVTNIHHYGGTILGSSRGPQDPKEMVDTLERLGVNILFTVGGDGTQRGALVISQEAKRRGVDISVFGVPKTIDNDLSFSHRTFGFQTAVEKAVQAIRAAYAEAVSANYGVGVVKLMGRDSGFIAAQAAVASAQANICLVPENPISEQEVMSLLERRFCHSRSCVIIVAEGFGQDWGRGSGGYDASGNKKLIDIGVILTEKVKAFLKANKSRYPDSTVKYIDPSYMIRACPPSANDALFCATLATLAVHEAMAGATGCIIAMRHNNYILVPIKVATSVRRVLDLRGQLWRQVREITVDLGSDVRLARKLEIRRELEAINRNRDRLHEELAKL
# Chain of Cytochrome P450 3A4 (Homo sapiens) (P08684 whole entry, looked up): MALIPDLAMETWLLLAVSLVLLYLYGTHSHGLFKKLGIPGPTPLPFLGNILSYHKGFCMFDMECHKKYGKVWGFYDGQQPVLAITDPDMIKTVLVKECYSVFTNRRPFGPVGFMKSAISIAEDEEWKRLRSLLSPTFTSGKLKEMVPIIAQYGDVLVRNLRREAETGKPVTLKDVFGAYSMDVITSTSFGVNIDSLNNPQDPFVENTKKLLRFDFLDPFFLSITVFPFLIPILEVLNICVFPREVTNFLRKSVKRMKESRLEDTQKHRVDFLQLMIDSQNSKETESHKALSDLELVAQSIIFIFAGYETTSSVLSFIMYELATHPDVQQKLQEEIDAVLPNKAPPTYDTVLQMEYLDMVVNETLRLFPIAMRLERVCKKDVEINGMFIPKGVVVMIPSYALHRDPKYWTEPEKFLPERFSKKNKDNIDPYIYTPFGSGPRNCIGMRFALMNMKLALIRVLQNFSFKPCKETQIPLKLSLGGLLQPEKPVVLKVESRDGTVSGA
structure (smiles),measurement,setting,value
COc1cc2c(NC3CCN(C4CCCCC4)CC3)nc(N3CCCN(C(C)C)CC3)nc2cc1OCCCN1CCCCC1,activity,[1],-2.63%
same,"activity change, negative = inhibition",[2],5.88%
same,activity,[3],-10.6%
same,activity,[4],-1.48%
C=C[C@@](C)(O)CC[C@@H]1[C@@]2(C)CCCC(C)(C)[C@@H]2CC[C@@]1(C)O,Potency,[5],inactive
O=C(/C=C/c1ccc(CN(CCO)CCc2c[nH]c3ccccc23)cc1)NO,activity,[1],18.9%
same,Potency,[2],34.3 µM (active)
same,activity,[3],-12.8%
same,activity,[4],-2.68%
O=C(/C=C/C#Cc1cccc(NS(=O)(=O)c2ccccc2)c1)NO,activity,[1],41.7%
same,"activity change, negative = inhibition",[2],-11.3%
same,activity,[3],-13.8%
same,activity,[4],1.13%
CN(CCOc1ccc(C[C@H](Nc2ccccc2C(=O)c2ccccc2)C(=O)O)cc1)c1ccccn1,Potency,[5],inactive
C[C@@]12C(=O)OC(=O)[C@]1(C)[C@H]1CC[C@@H]2O1,outcome,[6],inactive
same,Potency,3D7,3.16 µM (active)
same,Potency,ATS189,2.82 µM (active)
same,Potency,CP185,2.51 µM (active)
same,Potency,CP192,4.55 µM (active)
same,Potency,CP194,2.87 µM (active)
same,Potency,CP201,3.61 µM (active)
same,Potency,CP247,1.78 µM (active)
same,Potency,CP291,3.22 µM (active)
same,Potency,DIV30,5.73 µM (active)
same,Potency,GB4,4.05 µM (active)
same,Potency,HB3,3.55 µM (active)
same,Potency,P94_40,2.51 µM (active)
same,Potency,TAB113,3.98 µM (active)
C=C1CCC2[C@](C)(CO)C(O)CC[C@]2(C)C1C/C=C1/C(=O)OCC1O (stereo partly specified),Potency,[5],inactive
same,outcome,[6],inactive
same,Potency,3D7,inactive
same,Potency,ATS189,inactive
same,Potency,CP185,inactive
same,Potency,CP192,inactive
same,Potency,CP194,inactive
same,Potency,CP201,inactive
same,Potency,CP247,11.2 µM (active)
same,Potency,CP291,inactive
same,Potency,DIV30,inactive
same,Potency,GB4,inactive
same,Potency,HB3,inactive
same,Potency,P94_40,inactive
same,Potency,TAB113,inactive
Cc1cccc(/C=N/Nc2cc(N3CCOCC3)nc(OCCc3ccccn3)n2)c1,Potency,[7],10.7 µM (active)
Cc1c(CN2CCN(C(=O)[C@H](C)O)CC2)sc2c(N3CCOCC3)nc(-c3cnc(N)nc3)nc12,Potency,[7],inactive
CC(/C=C1\SC(=S)N(CC(=O)O)C1=O)=C\c1ccccc1,outcome,[6],inactive
same,Potency,3D7,inactive
same,Potency,ATS189,inactive
same,Potency,CP185,inactive
same,Potency,CP192,inactive
same,Potency,CP194,inactive
same,Potency,CP201,inactive
same,Potency,CP247,inactive
same,Potency,CP291,inactive
same,Potency,DIV30,inactive
same,Potency,GB4,inactive
same,Potency,HB3,inactive
same,Potency,P94_40,inactive
same,Potency,TAB113,inactive
O=C(/C=C/c1cccnc1)NCCCCC1CCN(C(=O)c2ccccc2)CC1,Potency,[7],16.9 µM (active)
C[C@H](CCC(=O)O)[C@H]1CC[C@H]2[C@@H]3[C@@H](O)C[C@@H]4C[C@H](O)CC[C@]4(C)[C@H]3CC[C@]12C,Potency,[7],inactive
